Bioassay records deposited in PubChem BioAssay by National Center for Advancing Translational Sciences (NCATS).
Rows were chosen to be rich in hits. Some 7.3% of all compounds tested hit in one or more screens of this group.
Tau FP inhib = qHTS for Inhibitors of Tau Fibril Formation, Fluorescence Polarization; 0.39% of 280,000 active; Potency, µM (highest dose often 57.7 µM), for inactives: top-dose activity, negative = inhibition, most hits filed as inhibitors; Microtubule-associated protein tau (Homo sapiens), P10636; K18 P301L tau heparin fibrillization, Alexa594 FP, 6 h; AID 1468, 2008; note: nearly all actives have a fitted effect of over 55% in size
Target sequence (P10636 561-689 P618L limits assumed): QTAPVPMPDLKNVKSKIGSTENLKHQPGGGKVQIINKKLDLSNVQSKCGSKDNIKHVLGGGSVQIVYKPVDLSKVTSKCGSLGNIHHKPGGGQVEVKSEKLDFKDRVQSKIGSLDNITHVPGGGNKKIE
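Compound effects on tau fibrillization are measured by Alexa 594 fluorescence polarization (ex 555, em 632 nm). K18 P301L tau is used at 15 uM with 0.24 uM labeled tracer, and 20 uM heparin induces aggregation over 6 hr at 37 C.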
VP16 counter = VP16 counterscreen qHTS for inhibitors of ROR gamma transcriptional activity; Drosophila S2 Gal4-VP16 UAS-luciferase, luminescence, 20 h; Potency, µM (series often up to 53.6 µM), for the others: top-dose activity, negative = inhibition, most hits filed as inhibitors; 3.5% of 310,000 active;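 note: Gal4-VP16 expression switched on by copper sulfate through the metallothionein promoter; nearly all actives have a fitted effect of over 50% in size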
RORgamma inh = qHTS for inhibitors of ROR gamma transcriptional activity; Drosophila S2 Gal4-RORgamma UAS-luciferase reporter, 20 h; Potency, µM (top dose mostly 53.6 µM), without a hit: at the top dose activity change, negative = inhibition, most hits filed as inhibitors; 5.4% of 310,000 active; note: nearly all actives have a fitted effect of over 60% in size
Target sequence (P51450 whole entry, looked up, the tested form may be a part): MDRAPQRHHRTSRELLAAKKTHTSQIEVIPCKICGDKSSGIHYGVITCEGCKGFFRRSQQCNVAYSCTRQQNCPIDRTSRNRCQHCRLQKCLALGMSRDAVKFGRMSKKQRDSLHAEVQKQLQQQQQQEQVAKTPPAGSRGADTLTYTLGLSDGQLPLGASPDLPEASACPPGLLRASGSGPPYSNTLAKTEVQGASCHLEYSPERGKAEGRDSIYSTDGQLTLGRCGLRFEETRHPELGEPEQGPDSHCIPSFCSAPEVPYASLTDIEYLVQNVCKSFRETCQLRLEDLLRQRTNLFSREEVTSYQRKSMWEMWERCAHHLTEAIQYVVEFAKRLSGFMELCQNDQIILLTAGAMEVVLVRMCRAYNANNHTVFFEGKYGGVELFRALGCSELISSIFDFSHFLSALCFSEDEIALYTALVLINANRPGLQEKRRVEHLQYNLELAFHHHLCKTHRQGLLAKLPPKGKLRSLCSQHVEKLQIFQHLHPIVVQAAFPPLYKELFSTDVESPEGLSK
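Compounds are pin-transferred onto Drosophila Schneider cells expressing a copper-inducible Gal4–ROR gamma transactivation domain fusion. After 1 hr, copper sulfate is added to 700 uM final; luciferase is read 20 hr later.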
Tau fibril ThT = qHTS for Inhibitors of Tau Fibril Formation, Thioflavin T Binding; Microtubule-associated protein tau (Homo sapiens), P10636; recombinant tau K18 P301L, heparin-induced fibrillization, ThT fluorescence; Potency, µM (highest dose often 57.4 µM), inactives show top-dose activity, negative = inhibition, hits mostly inhibitors; 2.1% of 270,000 active; AID 1460, 2008; note: nearly all actives have a fitted effect of over 55% in size
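Tau K18 P301L fragment (15 uM unlabeled plus 0.24 uM Alexa 594-labeled) in 100 mM sodium acetate pH 7 with compound, fibrillization induced by 20 uM heparin for 6 hr at 37 C. Thioflavin T (30 uM) added, fluorescence read after 1 hr (ex 450, em 510 nm).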
Tau fluor counter = Counterscreen qHTS for Inhibitors of Tau Fibril Formation, Fluorescence Polarization; tau K18 P301L (four-repeat tau fragment) Alexa594 fluorescence, heparin fibrillization; Potency, µM (titrated, usually from 57.7 µM), inactives show at the top dose activity change, negative = decrease; 0.93% of 280,000 active; AID 1463, 2008; note: nearly all actives have a fitted effect of over 55% in size
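Human K18 P301L tau (15 uM unlabeled plus 0.24 uM Alexa 594-labeled, final) in 100 mM sodium acetate pH 7 was mixed with compound and 20 uM heparin and incubated 6 hr at 37 C.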
* hit, by the source's call; [ ] = another dose, or the depositor's remark. Calls come from the whole dose curve; as a rule, active = well fitted curve in the direction sought with a large enough effect; inconclusive = small, poorly fitted or top-dose-only effect, or another doubt; inactive = no such curve, though single readings can be large; an effect the other way counts as inactive or inconclusive. % is set by controls: 0 for no effect and ±100 for the full control effect; potency is the fitted concentration of half-maximal effect.

How did Cc1ccsc1-c1n[nH]c(=S)n1C1CCCCC1 do in these assays?
Tau FP inhib: 7%; VP16 counter: inconclusive; RORgamma inh: 3.5µM*; Tau fibril ThT: 6%; Tau fluor counter: 5%

What do the screens show for `Cc1ccc(OCC(=O)N/N=C\c2cn(C)c3ccccc23)c([N+](=O)[O-])c1`?
Tau FP inhib: 18%; VP16 counter: inconclusive; RORgamma inh: 11µM*; Tau fibril ThT: inconclusive; Tau fluor counter: inconclusive

Results for CC(C)(C)NC(=S)NCCc1ccccc1 ?
Tau FP inhib: -5%; VP16 counter: 7.1µM*; RORgamma inh: 6.3µM*; Tau fibril ThT: 0%; Tau fluor counter: -8%

What do the screens show for `Cc1cc(C)c(NS(=O)(=O)c2cccc3cccnc23)c(C)c1`?
Tau FP inhib: 1%; VP16 counter: -13%; RORgamma inh: -30%; Tau fibril ThT: -6%; Tau fluor counter: -14%

How did Clc1ccc(C(c2ccccc2)c2c[nH]c3ccccc23)s1 (centres undefined) do in these assays?
Tau FP inhib: -3%; Tau fibril ThT: 5%; Tau fluor counter: 6%

What do the screens show for `Cn1c(=O)c2c(nc(NCc3ccccc3)n2Cc2ccccc2Cl)n(C)c1=O`?
Tau FP inhib: 3%; Tau fibril ThT: -4%; Tau fluor counter: -6%

Results for CCc1ccc(O)c(N=Cc2ccccc2O)c1 ?
Tau FP inhib: -6%; VP16 counter: -28%; RORgamma inh: 13µM*; Tau fibril ThT: inconclusive; Tau fluor counter: -22%

What do the screens show for `COc1ccc(N2CCN(S(=O)(=O)CCNC(=O)Cc3ccc(OC)c(OC)c3)CC2)cc1`?
Tau FP inhib: 4%; Tau fibril ThT: -1%; Tau fluor counter: 1%

What do the screens show for `COc1ccc(N2CCN(C(=O)c3nn(C)c4c3CSc3ccccc3-4)CC2)cc1`?
Tau FP inhib: -8%; Tau fibril ThT: 1%; Tau fluor counter: -10%

How did O=C(N/N=C/c1cn(-c2cccs2)nc1-c1ccccc1)c1ccc(O)cc1 do in these assays?
Tau FP inhib: inconclusive; VP16 counter: 18µM*; RORgamma inh: inconclusive; Tau fibril ThT: 5%; Tau fluor counter: 10µM*[quencher]

What do the screens show for `CN(Cc1ccccc1)S(=O)(=O)c1ccc(NC(=S)NC(=O)C2CCCCC2)cc1`?
Tau FP inhib: inconclusive; VP16 counter: 7.9µM*; RORgamma inh: 8.9µM*; Tau fibril ThT: -2%; Tau fluor counter: -26%

Results for Cc1ccc(NC(=O)c2ccc(NCCN)c([N+](=O)[O-])c2)cc1 ?
Tau FP inhib: 8%; VP16 counter: -28%; RORgamma inh: 6.3µM*; Tau fibril ThT: 14µM*; Tau fluor counter: -28%

Results for Cc1ccc(-c2cc(-c3ccccc3)c(C#N)c(N)n2)o1 ?
Tau FP inhib: 5%; VP16 counter: inconclusive; RORgamma inh: 20µM*; Tau fibril ThT: inconclusive; Tau fluor counter: -12%

Results for C/C(=N\NC(=O)c1ccc(OC2CCCC2)cc1)c1ccc(O)cc1 ?
VP16 counter: inconclusive; RORgamma inh: 14µM*

How did CCc1nnc(NC(=O)c2ncc(Cl)c(Cl)c2Cl)s1 do in these assays?
VP16 counter: 4µM*; RORgamma inh: 3.2µM*

Results for CSC(=S)N/N=C(\C)c1ccccc1 ?
Tau FP inhib: 13%; VP16 counter: 4.5µM*; RORgamma inh: 0.45µM*; Tau fibril ThT: -19%; Tau fluor counter: -13%

How did COC(=O)CCCC1=CC2=CC(=O)C(C)(OC(=O)c3cccs3)C(=O)C2=CN1C(CO)CO (centres undefined) do in these assays?
Tau FP inhib: -5%[11.6 µM]; Tau fibril ThT: -2%[11.5 µM]; Tau fluor counter: 0%[11.6 µM]

What do the screens show for `CCNc1sc(C(=O)c2cccs2)c(N)c1C#N`?
Tau FP inhib: inconclusive; VP16 counter: -4%; RORgamma inh: -4%; Tau fibril ThT: 28µM*; Tau fluor counter: inconclusive

How did COc1cccc(CNC(=O)Cn2c(=O)ccc3cc(S(=O)(=O)N4CCC(C)CC4)ccc32)c1 do in these assays?
Tau FP inhib: -16%; Tau fibril ThT: -1%; Tau fluor counter: -21%

How did N#C/C(=C/c1ccc(N2CCOCC2)o1)c1ccc(Cl)cc1 do in these assays?
Tau FP inhib: inconclusive; VP16 counter: 10µM*; RORgamma inh: inconclusive; Tau fibril ThT: 16µM*; Tau fluor counter: inconclusive

How did CCOc1ccc2nc(NC(=O)COC)sc2c1 do in these assays?
Tau FP inhib: 9%; VP16 counter: inconclusive; RORgamma inh: -26%; Tau fibril ThT: -12%; Tau fluor counter: 5%

What do the screens show for `Cc1ccc(Nc2nc(CSc3nnc(-c4ccc(F)cc4)n3C)cs2)cc1`?
Tau FP inhib: 0%; VP16 counter: 3%; RORgamma inh: 11µM*; Tau fibril ThT: inconclusive; Tau fluor counter: inconclusive

Results for Cc1ccccc1C(=O)Nc1ccc(Br)cn1 ?
Tau FP inhib: -2%; VP16 counter: 0%; RORgamma inh: inconclusive; Tau fibril ThT: 3%; Tau fluor counter: 6%

What do the screens show for `O=C(Nc1nc2c(s1)CN(Cc1ccccc1)CC2)C1CCC1`?
Tau FP inhib: -15%; VP16 counter: 11%; RORgamma inh: -5%; Tau fibril ThT: inconclusive; Tau fluor counter: -11%

How did COc1cccc(/C=C/c2nc(C#N)c(N3CCN(C)CC3)o2)c1 do in these assays?
Tau FP inhib: -17%; Tau fibril ThT: -7%; Tau fluor counter: -23%

How did Cc1ccc(C(=O)Sc2cccccc2=O)cc1 do in these assays?
VP16 counter: 2.2µM*; RORgamma inh: 1.8µM*

Results for C/C(=N\NC(=O)c1ccccc1F)c1ccc2c(c1)Nc1ccccc1S2 ?
Tau FP inhib: inconclusive; VP16 counter: inconclusive; RORgamma inh: inconclusive; Tau fibril ThT: 2µM*; Tau fluor counter: 3.5µM*[quencher]

How did COC(=O)C1=C(C)NC(=O)/C1=C\c1cc(C)n(-c2ccc(F)cc2)c1C do in these assays?
Tau FP inhib: 1%; VP16 counter: -1%; RORgamma inh: 0%; Tau fibril ThT: 16µM*; Tau fluor counter: inconclusive

What do the screens show for `COCc1cc(=O)[nH]c(Nc2nc3ccccc3o2)n1`?
Tau FP inhib: -6%; VP16 counter: inconclusive; RORgamma inh: 3.5µM*; Tau fibril ThT: -16%; Tau fluor counter: -10%
